In the library only some 1.1% were active in any assay of this set; here they are far more common.
USP2a block: inhibitors of human ubiquitin-specific protease USP2a. O75604. USP2 core, Ub-CHOP2 coupled fluorogenic reporter, 485/531. Potency, µM (titrated, usually from 38.3 µM), for inactives: at the top dose activity change, negative = inhibition, usual class: inhibitors. 330,000 tested, 0.01% active. AID 463254;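 also: plate controls were DMSO wells for no effect and full inhibition by NEM control for full effect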
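Deubiquitinase activity read as fluorescence (485/531 nm) after Ub-CHOP2 cleavage activates the enterokinase reporter on its substrate; USP2 core 10nM, Ub-CHOP2 and substrate 25nM each, 30min compound preincubation then 60min RT; data normalized to NEM, curves fitted.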
12-LOX inh: blocks human arachidonate 12S-lipoxygenase; P18054; purified 12hLO, xylenol orange hydroperoxide absorbance; Potency, µM (titrated, usually from 108 µM), for the others: at the top dose activity change, negative = inhibition, hits mostly inhibitors; 580,000 tested, 1.1% active; AID 1671190; also: % is scaled to controls: 0 for no effect and ±100 for the full control effect
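Hydroperoxide product was detected by ferrous iron/xylenol orange as the 573 to 405 nm absorbance ratio. Arachidonic acid at 40 uM (final) was turned over for 30 min at room temperature by 150 nM human 12hLO, pH 7.0 Hepes buffer, after 15 min compound preincubation.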
Eya2 inh: inhibitors of human Eya2 phosphatase activity. 330,000 tested, 0.006% active. Potency, µM (titrated, usually from 76.9 µM), without a hit: at the top dose activity, negative = inhibition, actives largely listed as inhibitors. AID 488837. recombinant Eya2, OMFP fluorescence dephosphorylation (OMFP is methylfluorescein phosphate). O00167; also: % is scaled to controls: 0 for no effect and ±100 for the full control effect
Target sequence (O00167 whole entry, looked up): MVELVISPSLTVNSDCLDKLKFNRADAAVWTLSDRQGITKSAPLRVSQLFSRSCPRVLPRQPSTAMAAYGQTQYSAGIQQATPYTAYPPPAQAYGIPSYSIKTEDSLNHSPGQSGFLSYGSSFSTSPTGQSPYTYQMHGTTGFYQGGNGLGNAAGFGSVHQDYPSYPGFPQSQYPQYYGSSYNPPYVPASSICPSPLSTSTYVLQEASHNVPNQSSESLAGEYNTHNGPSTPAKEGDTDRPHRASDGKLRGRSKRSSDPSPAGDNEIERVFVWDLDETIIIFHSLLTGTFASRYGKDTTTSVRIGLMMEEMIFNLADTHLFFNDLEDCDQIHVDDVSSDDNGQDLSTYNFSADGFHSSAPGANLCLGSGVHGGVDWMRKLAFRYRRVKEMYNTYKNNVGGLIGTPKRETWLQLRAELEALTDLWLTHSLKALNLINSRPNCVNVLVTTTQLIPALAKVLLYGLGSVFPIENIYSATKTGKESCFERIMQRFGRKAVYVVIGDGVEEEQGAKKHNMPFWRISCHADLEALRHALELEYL
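Eya2 (0.2 uM) preincubated 10 min at ambient with compound, then OMFP substrate added at 50 uM; 10 min reaction in 50 mM HEPES pH 7.5, 50 mM NaCl, 5 uM MgCl2, 0.05% BSA, 1 mM DTT. Fluorescence read at Ex 485/Em 525 nm.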
TSG101-PTAP inh: blocks PTAP/TSG101 interaction to inhibit HIV-1 budding | 340,000 tested, under 10 active | Potency, µM (titrated, usually from 115 µM), for the others: at the top dose activity change, negative = inhibition, most hits filed as inhibitors | Fluorescence polarization, FITC-PTAP peptide / Tsg101 binding; active = well fitted inhibition curve with a large enough effect in the main read-out, with a control signal flat, not every such curve was filed as active; inconclusive = small, poorly fitted or top-dose-only effect, or effect the other way, or a change in a side signal; inactive = no such curve, though single readings can be large or run the other way; also: % of control where 0% means no effect
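Compounds were pin-transferred onto Tsg101 binding domain (10 uM final) in HEPES pH 7.5 buffer, then FITC-PTAP peptide was added at 50 nM final. After 20 min at RT, polarization reported peptide displacement across a qHTS concentration series.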
An asterisk follows results filed as active; u = inconclusive; x = no result shown; ! = not confirmed by another sample; [ ] = dose if it differs, or a comment. Unless noted, calls follow the shape of the dose curve; as a rule, active = well fitted curve in the direction sought with a large enough effect; inconclusive = small, poorly fitted or top-dose-only effect, or another doubt; inactive = no such curve, though single readings can be large; an effect the other way counts as inactive or inconclusive. Potency is read from the fitted curve at half-maximal effect.

SMILES	USP2a block	12-LOX inh	Eya2 inh	TSG101-PTAP inh
O=C1/C(=C/c2ccc([N+](=O)[O-])cc2)C=C(c2ccccc2)N1c1ccccc1	1%	-14%	-20%	-2%
COc1ccc(C(=O)CSc2nnc(-c3ccco3)c(-c3ccco3)n2)cc1	u	20µM*	-3%	-9%
CC1=C(C(=O)Nc2ccc(C(=O)NCCc3cccs3)cc2)SCCO1	x	29%	x	x
O=C(O)c1ccc(S(=O)(=O)Cc2ccccc2)cc1	2%	-12%	7%	-2%
CNC(=S)NN(c1ccccc1)c1ccccc1	1%	14%	1%	-6%
COc1cc(OC)cc(C(=O)NC(=S)NNC(=O)c2cnccn2)c1	4%	50µM*	15%	-1%
CCCn1cc(-c2ccncc2)cc1C(=O)N1CCN(c2ccccc2F)CC1	x	-6%	x	x
Cc1ccc2oc([C@H]3CCN(Cc4c[nH]c5ccccc45)C3)nc2c1	x	-17%[176 µM]	x	x
Cn1c(N/N=C/c2c[nH]c3ccccc23)nc2ccccc21	0%	45µM*	-1%	-1%
CCc1ccc(OCC(=O)NNC(=S)NC(=O)C2CCCCC2)c(Br)c1	0%	7.9µM*	-11%	-11%
Cc1ccc(-n2nc3cc(C)c(N)cc3n2)cc1	3%	45µM*	-28%	0%
CCc1nc(CC(=O)Nc2ccc(C)cc2)sc1C	x	-10%	x	x
Cc1cc(C)c2nc(N3C(=O)C(O)=C(C(=O)c4ccco4)C3c3cccc(O)c3)sc2c1 (stereo unspecified)	-8%	25µM*	-18%	-9%
O=S(=O)(c1cc(F)ccc1F)N1CCN(Cc2cccc3cccnc23)CC1	x	16µM*	x	x
Cc1cc(Br)cn2c(Cc3ccsc3)c(C(C)(C)C)nc12	x	35µM*	x	x
CC(C)n1nc(C(=O)Nc2cccc(S(=O)(=O)N3CCCCCC3)c2)c2ccccc2c1=O	x	2%	x	x
O=C1Nc2ccccc2/C1=C\C(=O)c1ccccc1	3%	u	3%	1%
O=C(CSc1ccccc1C(=O)O)Nc1ccc2c(c1)OCO2	2%	u	21%	-6%
C=CCOc1cccc(C2C(C(=O)c3ccco3)=C(O)C(=O)N2Cc2ccco2)c1 (stereo unspecified)	-1%	45µM*	8%	-1%
CCOc1ccccc1C1C(C#N)=C(N)OC2=C1S(=O)(=O)N(CC)c1ccccc12 (stereo unspecified)	x	8%	x	x
Cc1ccc(N2C(=O)N(Cc3ncc(-c4ccccc4)o3)C(=O)C2C)cc1 (stereo unspecified)	x	-4%	x	x
CCN1/C(=C/c2ccc3ccccc3[n+]2CCCS(=O)(=O)[O-])C=Cc2cc(C)ccc21	-1%	45µM*	0%	-2%
COc1ccc(-c2ccc3ncc(Nc4cnccn4)n3n2)cc1OC	x	8%[176 µM]	x	x
CCN(CC)c1ccc(/C=C/C(=O)C2C(=O)C=C(C)OC2=O)cc1 (stereo unspecified)	13%	4%	u	u
CC/C=C\CCCCCO	x	7%	x	x
SMILES	USP2a block	12-LOX inh	Eya2 inh	TSG101-PTAP inh
Cc1noc(C)c1Cc1ccc(C(=O)N2CCCCCCNC(=O)[C@@H]3CCCC[C@@H]32)o1	x	6%	x	x
O=C(Nc1ccc2[nH]c(=S)sc2c1)Nc1ccccc1F	0%	14µM*	2%	-6%
CC1=C(C(=O)OCc2ccccc2)C(/C=C/c2ccccc2)NC(=S)N1 (stereo unspecified)	-8%	18µM*	2%	0%
COCCN1C[C@H]2CN(Cc3ccc(C(=O)O)cc3)CCN2C1=O	x	28µM*	x	x
CC[n+]1c(C)ccc2cc(C)ccc21	x	5.6µM*	x	x
CCOC(=O)N1CCN(c2nc(=S)n(-c3ccccc3)c(C)c2C(C)=O)CC1	-2%	32µM*	-6%	-1%
CSc1ccc(-c2ccc3c(c2)C(=O)N2CC[C@H](NC(=O)C4CCNCC4)C[C@H]2C(=O)N3)cc1	x	-1%	x	x
O=C(C1CC1)N1CCN(c2ccnc3cc(Cl)ccc23)CC1	4%	0%	-7%	0%
CCOc1ccc(C(c2c(C)[nH]n(-c3ccccc3)c2=O)c2c(C)[nH]n(-c3ccccc3)c2=O)cc1OC	x	50µM*	x	x
CC(=O)N1CCC(C(=O)N2CCC3(CC2)NC(=O)N(c2ccccc2)N3)CC1	x	1.6µM*	x	x
CSc1cccc(NC(=O)c2ccc3c(c2)N(C)C2CCCCN2C3=O)c1 (stereo unspecified)	x	-10%	x	x
NC[C@H]1O[C@@H](CO)[C@@H](O)[C@H]1N1CCN(c2ncccn2)CC1	x	20µM*	x	x
Cc1ccccc1CCNC(=O)C1CC2CCCC(C1)C2=O (stereo unspecified)	x	-3%	x	x
CN(Cc1cccnc1)Cc1nc(C2(O)CCN(Cc3ccc(C(F)(F)F)cc3)CC2)cs1	x	10%	x	x
CC(NC(=O)c1cc(=O)[nH]c2ccccc12)c1ccccc1 (stereo unspecified)	3%	-17%	-7%	-1%
O=C(NC1CCCC1)N[C@@H]1C[C@H](Cn2cc(C3CC3)nn2)[C@@H](O)[C@H]1O	x	22µM*	x	x
COc1ccc(NC(=O)COc2ccc(/C=C/c3cc[n+](C)cc3)cc2OC)cc1	1%	u	-13%	-2%
Cc1nn(-c2ccccc2)c2nc(N)c(C#N)c(-c3ccc(O)c(O)c3)c12	-11%	32µM*	-9%	0%
O=C(CSC(=S)N1CCCC1)Nc1cc2c(cc1Br)OCCO2	0%	-12%	-15%	-5%
O=C(NC(=S)N1CCOCC1)c1ccccc1Cl	0%	1.3µM*	4%	-3%
COc1ccc(C2SCC(=O)N2c2nc3ccccc3s2)cc1 (stereo unspecified)	-5%	2%	-2%	-1%
O=C(NCCN1CCC(n2c(=O)[nH]c3ccccc32)CC1)c1c(F)cccc1F	x	-13%	x	x
CCCc1cc(=O)[nH]c(=S)[nH]1	0%	u	-1%	-19%
CCc1nnc(NS(=O)(=O)c2ccc(NC(=S)NC(=O)/C=C/c3ccc(F)cc3)cc2)s1	-3%	10µM*	0%	-6%
O=C1c2ccccc2CN1C1CCN(Cc2cccc3ccccc23)CC1	x	50µM*	x	x
SMILES	USP2a block	12-LOX inh	Eya2 inh	TSG101-PTAP inh
Cn1ncc2c(C(=O)NCC3CC3)cc(-c3cccnc3)nc21	x	-2%[6.33 µM]	x	x
CCCc1cc(=O)c2c(O)cccc2o1	-2%	11%	4%	-3%
COc1ccc2[nH]cc(CCNc3ccnc(-c4ccc5c(c4)OCO5)n3)c2c1	x	45µM*	x	x
CN(C)CCCn1c(=S)[nH]c2ccccc2c1=O	1%	-20%	3%	-5%
Cc1ccc(-n2nc3c(c2NC(=O)c2ccc(Br)o2)CSC3)c(C)c1	-2%	8.9µM*	6%	x
CCCCNC(=O)CN1CCN(c2ncc(NC(=O)c3ccc(Cl)cc3)cc2C(=O)O)CC1	x	35µM*	x	x
O=C(NCc1ccccc1)C(c1ccc(C(F)(F)F)cc1)n1c(=O)c(-c2ccccc2)nc2ccccc21 (stereo unspecified)	x	-13%	x	x
COc1ccccc1OC(=O)c1ccccc1C	x	-7%	x	x

High-throughput results: PubChem BioAssay, National Center for Advancing Translational Sciences (NCATS)
